sEH act: soluble epoxide hydrolase activators, primary screen, biochemical, human sEH; actives 0.04% (n = 91,000); Bifunctional epoxide hydrolase 2 (Homo sapiens), P34913; activation, % at 2 µM; purified human sEH enzymatic activity, activator screen; in the data active = activation above about 37%
CYP2C9 inhib: blockers of cytochrome P450 2C9 activity – biochemical, luminescence, ADME assay, primary screen; P11712; CYP2C9 Supersomes, luciferin-H conversion; inhibition, % at 5 µM; AID 777, 2007; actives 20% (n = 96,000);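 active = blocking of liver enzyme CYP2C9 beyond about 50% at 5 µM, limit read from the data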
Target sequence (P11712 whole entry, looked up): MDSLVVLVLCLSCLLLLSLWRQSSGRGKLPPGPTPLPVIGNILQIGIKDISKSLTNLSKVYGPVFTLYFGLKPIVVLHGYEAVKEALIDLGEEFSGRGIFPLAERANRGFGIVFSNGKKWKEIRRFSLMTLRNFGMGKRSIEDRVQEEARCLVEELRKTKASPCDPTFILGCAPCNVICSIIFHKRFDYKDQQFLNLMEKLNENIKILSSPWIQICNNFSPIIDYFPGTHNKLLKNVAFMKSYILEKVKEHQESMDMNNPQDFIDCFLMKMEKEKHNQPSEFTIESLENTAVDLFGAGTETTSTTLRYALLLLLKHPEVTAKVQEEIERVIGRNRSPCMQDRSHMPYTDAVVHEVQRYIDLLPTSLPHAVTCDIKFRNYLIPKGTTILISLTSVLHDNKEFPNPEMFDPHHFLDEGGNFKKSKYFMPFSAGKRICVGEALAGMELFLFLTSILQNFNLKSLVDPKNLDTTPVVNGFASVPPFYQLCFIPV
CYP2C19 act: human CYP2C19 activators, primary screen, biochemical, luminescence; 96,000 tested, under 10 active; activation factor at 5 µM; AID 1025, 2008; recombinant CYP2C19, luciferin-H EGE luminescence; stronger effect = higher value; 0 = fully inhibited enzyme, 1 = untreated enzyme; Cytochrome P450 2C19 (Homo sapiens), P33261;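 active = activation factor of at least 2 at 5 µM in the primary screen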;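 note: 0 = wells with 2.5 mM tranylcypromine and 1 = vehicle-only wells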
CYP2C9 activ: human CYP2C9 activators, primary screen, biochemical, luminescence; actives 1.4% (n = 96,000); recombinant CYP2C9, luciferin-H conversion; stronger effect = higher value; factor 1 = untreated enzyme, 0 = blocked; activation factor at 5 µM;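 active = activation factor of 2 or more for CYP2C9 at a 5 µM dose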;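 note: 0 = sulfaphenazole-blocked wells and 1 = vehicle-only wells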
CYP2C19 inhib: blockers of cytochrome P450 2C19 activity – biochemical, luminescence, ADME assay, primary screen; P33261; CYP2C19 Supersomes, luciferin-H EGE luminescence, 30 min; inhibition, % at 5 µM; actives 21% (n = 96,000); AID 778, 2007;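 active = CYP2C19 inhibition above a set limit at 5 µM in the primary screen, cut at about 50% in these data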;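 note: plate controls were negative control wells for no effect and 2.5 mM tranylcypromine positive control for full effect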
sEH inh: soluble epoxide hydrolase inhibitors, primary screen, biochemical, human sEH; Bifunctional epoxide hydrolase 2 (Homo sapiens), P34913; recombinant human sEH enzymatic activity assay; inhibition, % at 2 µM; actives 0.34% (n = 91,000); in the data active = inhibition above about 80%
Numbers without * were called inactive. The list is not random: actives were taken first. Their share in the collection is about 27%.

Results for Cc1ccc(NS(=O)(=O)c2cccc(C(=O)N3CCOCC3)c2)cc1 ?
sEH act: 1.2; CYP2C9 inhib: 39.7; CYP2C19 act: 0.3; CYP2C9 activ: 0.6; CYP2C19 inhib: 72.4*; sEH inh: -1.1

What do the screens show for `COc1ccc(NC(=O)c2cc(CC(C)C)on2)cc1OC`?
CYP2C9 inhib: -31.4; CYP2C19 act: 0.8; CYP2C9 activ: 1.3; CYP2C19 inhib: 24.0

What do the screens show for `Cc1cccc(NCc2ccccc2O)c1C`?
sEH act: -0.3; CYP2C9 inhib: 61.0*; CYP2C19 act: 0; CYP2C9 activ: 0.4; CYP2C19 inhib: 95.6*; sEH inh: 2.2

What do the screens show for `O=C(CC12CC3CC(CC(C3)C1)C2)NCc1ccncc1`?
sEH act: -20.5; CYP2C9 inhib: 87.5*; CYP2C19 act: 0; CYP2C9 activ: 0.1; CYP2C19 inhib: 99.3*; sEH inh: 21.3

How did CN=C1SC(CC(=O)Nc2cccc(C(F)(F)F)c2)C(=O)N1C (stereo unspecified) do in these assays?
sEH act: -13.6; CYP2C9 inhib: -286.3; CYP2C19 act: 0.7; CYP2C9 activ: 3.9*; CYP2C19 inhib: 32.6; sEH inh: 17.2

What do the screens show for `CCc1ccccc1NC(=O)Cn1nc(C(F)(F)F)c2c1CCC2`?
sEH act: 1.9; sEH inh: 3.3

What do the screens show for `COc1ccc(NC(=O)CCN2C(=O)c3ccccc3S2(=O)=O)cc1`?
sEH act: -12.8; CYP2C9 inhib: 17.0; CYP2C19 act: 1; CYP2C9 activ: 0.8; CYP2C19 inhib: 3.6; sEH inh: 14.1

What do the screens show for `CN(C)c1ccc2c(c1)OC(N)=C(C#N)C2c1cccc(F)c1` (stereo unspecified)?
CYP2C9 inhib: 80.5*; CYP2C19 act: 0.1; CYP2C9 activ: 0.2; CYP2C19 inhib: 92.4*

Results for COn1c(SC2CCCCC2)nc2ccccc2c1=O ?
sEH act: 5.2; CYP2C9 inhib: 81.7*; CYP2C19 act: 0.2; CYP2C9 activ: 0.2; CYP2C19 inhib: 78.0*; sEH inh: -2.0

What do the screens show for `O=C(CCC(NC(=O)OCc1ccccc1)C(=O)OCC(=O)N1CCCCC1)OCC(=O)N1CCCCC1` (stereo unspecified)?
sEH act: 9.3; CYP2C9 inhib: 91.7*; CYP2C19 act: 0.2; CYP2C9 activ: 0.1; CYP2C19 inhib: 83.2*; sEH inh: -6.3

What do the screens show for `CCCN(Cc1cc2cc(OC)ccc2[nH]c1=O)C(=O)c1ccncc1`?
CYP2C9 inhib: 46.3; CYP2C19 act: 0.3; CYP2C9 activ: 0.5; CYP2C19 inhib: 67.6*

Results for O=C(O)c1ccccc1C(=O)NCc1ccccc1 ?
sEH act: -3.1; CYP2C9 inhib: -9.1; CYP2C19 act: 0.8; CYP2C9 activ: 1.1; CYP2C19 inhib: 24.7; sEH inh: 4.4

How did Cc1cc(C(=O)COC(=O)CN(C)S(=O)(=O)c2ccc(Cl)cc2)c(C)n1Cc1cccs1 do in these assays?
sEH act: -7.2; CYP2C9 inhib: -6.7; CYP2C19 act: 0.3; CYP2C9 activ: 1.1; CYP2C19 inhib: 73.7*; sEH inh: 7.8

Results for O=S(=O)(Nn1cnnc1)c1ccccc1 ?
sEH act: 13.4; sEH inh: -7.9

Results for COc1ccc(CCNC(=O)c2noc3c2CCCC3)cc1OC ?
CYP2C9 inhib: -0.6; CYP2C19 act: 0.8; CYP2C9 activ: 1; CYP2C19 inhib: 16.3

What do the screens show for `CC(=O)c1c(C(C)=O)c(C)n(-c2nc(-c3ccc(C)c(C)c3)c(C)s2)c1C`?
sEH act: 10.7; CYP2C9 inhib: 4.3; CYP2C19 act: 1; CYP2C9 activ: 1; CYP2C19 inhib: -0.7; sEH inh: -6.8

Results for CC(=O)Nc1ccc(C(=O)OCC(=O)c2ccc(C)c([N+](=O)[O-])c2)cc1 ?
sEH act: 5.5; CYP2C9 inhib: 50.7*; CYP2C19 act: 0.7; CYP2C9 activ: 0.5; CYP2C19 inhib: 30.5; sEH inh: -2.3

What do the screens show for `CC(C)Nc1nc(-c2ccccc2)nc(-n2ccnc2)n1`?
sEH act: -1.1; CYP2C9 inhib: 17.5; CYP2C19 act: 0.8; CYP2C9 activ: 0.8; CYP2C19 inhib: 23.5; sEH inh: 2.6

Results for CCc1nc(N[C@H](C(=O)O)C(C)CC)c2oc3ccccc3c2n1 (stereo partly specified) ?
sEH act: 12.0; CYP2C9 inhib: -2.2; CYP2C19 act: 0.8; CYP2C9 activ: 1; CYP2C19 inhib: 19.8; sEH inh: -8.0

What do the screens show for `O=C(COC(=O)c1ccccc1Cl)Nc1nccs1`?
sEH act: -5.8; CYP2C9 inhib: 11.4; CYP2C19 act: 0.8; CYP2C9 activ: 0.9; CYP2C19 inhib: 18.9; sEH inh: 5.9

What do the screens show for `Cc1cc(Cn2ccnc2)c(C)cc1Cn1ccnc1`?
sEH act: -3.6; CYP2C9 inhib: 95.2*; CYP2C19 act: 0; CYP2C9 activ: 0; CYP2C19 inhib: 97.1*; sEH inh: 5.4

Results for CCOC(=O)c1cnc(SC)nc1Nc1cccc(F)c1 ?
sEH act: -2.6; CYP2C9 inhib: 69.7*; CYP2C19 act: 0.6; CYP2C9 activ: 0.3; CYP2C19 inhib: 35.2; sEH inh: 4.2

Results for COc1ccccc1N1CCN(S(=O)(=O)c2cc(C)sc2C)CC1 ?
sEH act: 11.3; CYP2C9 inhib: 34.6; CYP2C19 act: 0.6; CYP2C9 activ: 0.7; CYP2C19 inhib: 42.0; sEH inh: -7.4

Results for O=C(CNC(=O)c1ccc(Cl)cc1Cl)NCCCn1ccnc1 ?
sEH act: 2.3; CYP2C9 inhib: 51.4*; CYP2C19 act: 0.3; CYP2C9 activ: 0.5; CYP2C19 inhib: 69.3*; sEH inh: -0.1

How did CCOC(=O)c1cc(NC(=O)c2c(C)noc2C)cc(C(=O)OCC)c1 do in these assays?
sEH act: -13.4; CYP2C9 inhib: 74.7*; CYP2C19 act: 0.9; CYP2C9 activ: 0.3; CYP2C19 inhib: 9.5; sEH inh: 11.2

How did CCOC(CNC(=O)c1ccc2c(c1)nc(C)n2-c1cccc(F)c1)OCC do in these assays?
sEH act: -9.9; sEH inh: 11.0

Results for Nc1ccc(-c2ccc(N)cc2C(F)(F)F)c(C(F)(F)F)c1 ?
sEH act: -28.3; CYP2C9 inhib: 59.6*; CYP2C19 act: 0.2; CYP2C9 activ: 0.4; CYP2C19 inhib: 79.3*; sEH inh: 25.1

How did COc1ccc(S(=O)(=O)N(n2c(C)nnc2-n2nc(C)cc2C)S(=O)(=O)c2ccc(OC)cc2)cc1 do in these assays?
sEH act: -2.2; sEH inh: 1.5
